This excerpt belongs to a sample that is enriched for hits.
Pf Dd2 growth – inhibitors of Plasmodium falciparum Dd2 growth. P. falciparum Dd2 growth, SYBR Green, 72 h. Potency, µM (titrated, usually from 28.9 µM), inactives show top-dose activity, negative = inhibition, hits mostly inhibitors. 120,000 tested, 4.3% active. AID 1347417; active = well fitted inhibition curve with a large enough effect;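 also: plate controls were DMSO vehicle for no effect and reference drug for full effect; nearly all actives have a fitted effect of over 65% in size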
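Readout: SYBR Green fluorescence, 485 nm excitation, 535 nm emission, after ~16 h lysis at 37C. Before that, Dd2-infected red cells (2.5% hematocrit) grew 72 h with compound, 29 uM top final concentration.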
An asterisk follows results filed as active; [ ] = remark or other dose. Potency is read from the fitted curve at half-maximal effect.

What do the screens show for `CC(C)N1CC2CCC(C1)N2Cc1cccc(-c2ccsc2)c1`?
Pf Dd2 growth: 11.2µM*

Results for O=S(=O)(c1ccc(C(F)(F)F)cc1)N1CCC(n2cnnc2C2CC2)CC1 ?
Pf Dd2 growth: 25.7%

What do the screens show for `CCCN(C)c1nccnc1OC1CCN(C(=O)C2CCOCC2)C1` (stereo not drawn)?
Pf Dd2 growth: 12.9%

How did Cc1ccc(CSc2cn(CC(=O)N3CCCCC3)c3ccccc23)cc1 do in these assays?
Pf Dd2 growth: -18.7%

What do the screens show for `O=C(CSCCN1CCCC1)N1CCC(n2cnnc2)CC1`?
Pf Dd2 growth: 16.9%

What do the screens show for `CCCn1cc(-c2ccncc2)cc1C(=O)N1CCN(c2ccccc2OC)CC1`?
Pf Dd2 growth: 3.98µM*

How did COc1ccc(Nc2c3c(nc4ccccc24)CCC3)cc1Cl do in these assays?
Pf Dd2 growth: inactive

What do the screens show for `COc1ccc(-c2nnc3n2CCN(C(=O)c2ccc(C(F)(F)F)cc2)C3)cc1`?
Pf Dd2 growth: -27.5%

What do the screens show for `CCOC(=O)C1CCCN(C(=O)C2CC(c3ccccc3)CN(C(=O)c3cccc(F)c3)C2)C1` (stereo not drawn)?
Pf Dd2 growth: inactive

What do the screens show for `Cc1ccc(NC2=N[C@H]3[C@@H](O)[C@H](O)C[C@H](C(=O)N4CCC(C(N)=O)CC4)[C@H]3S2)cc1`?
Pf Dd2 growth: 7.4%[44.1 µM]

Results for COCCN1C(=O)c2ccccc2C(C(=O)NC2CCCCC2)C12CCCC2 (stereo not drawn) ?
Pf Dd2 growth: -1.3%

Results for CC1=C[C@@H](CC#N)[C@H](C(C)C)C[C@H]1CC(=O)N1CCN(c2cnccn2)CC1 ?
Pf Dd2 growth: 7.08µM*

How did Cc1cccc(NC(=O)C(=O)NCC(c2ccc3c(c2)OCO3)N2CCN(c3ccccc3)CC2)c1 (stereo not drawn) do in these assays?
Pf Dd2 growth: -26.1%

How did O=C(Nc1sc2c(c1C(=O)Nc1ccccc1)CCC2)c1ccc(Br)cc1 do in these assays?
Pf Dd2 growth: 11.3%

How did COc1ccc(CN2C(=O)[C@@H]3C[C@@H](CN3Cc3ccccc3)Oc3ccccc32)cc1 do in these assays?
Pf Dd2 growth: -50.9%[44.1 µM]

How did CN(C)c1ccc(CN[C@H]2CO[C@H]3[C@@H]2OC[C@H]3OC(=O)Nc2ccc(Oc3ccccc3)cc2)cc1 do in these assays?
Pf Dd2 growth: inactive

Results for CC(=O)N[C@H]1CCN(C(=O)C[C@@H]2[C@H](O)CC[C@@H]3[C@]4(C)CO[C@@H](CNC(=O)c5cc(C)on5)O[C@@H]4CC[C@]32C)C1 ?
Pf Dd2 growth: -5.3%

Results for Cc1nocc1C(=O)N1C[C@@H](COc2ccccc2)[C@H](C(N)=O)C1 ?
Pf Dd2 growth: -15.2%

What do the screens show for `CC(C)CCN(C)Cc1ccccc1C(F)(F)F`?
Pf Dd2 growth: -13.6%[44.1 µM]

Results for CCS(=O)(=O)Nc1ccc(C2(C(=O)Nc3cccc(F)c3C)CCCCC2)cc1 ?
Pf Dd2 growth: 11.2µM*

Results for Cc1nc(C)c(C(=O)NCC(=O)N2CCCCCCNC(=O)CC2c2ccccc2)s1 (stereo not drawn) ?
Pf Dd2 growth: -0.6%

Results for CCOc1ccc(S(=O)(=O)c2cn(Cc3ccccc3C)c3ccc(OC)cc3c2=O)cc1 ?
Pf Dd2 growth: 4.47µM*

What do the screens show for `CC(C)CCN1CCC2(CC1)C(=NC1CCCC1)NC(=O)N2c1cc(F)cc(F)c1`?
Pf Dd2 growth: -27.7%

How did CCN1C(=O)CCN(S(=O)(=O)CC)CC12CCOCC2 do in these assays?
Pf Dd2 growth: 7.1%

What do the screens show for `COc1ccc(-c2nc(C)nc3c2CN(C(=O)c2ccc(F)cc2)CC3)cc1`?
Pf Dd2 growth: inactive

Results for c1cc2c(cc1CN1CCOCC1)CNCCO2 ?
Pf Dd2 growth: 7.94µM*

What do the screens show for `Fc1cccc(-c2nnn3c2nc(NCc2ccc4c(c2)OCO4)c2ccccc23)c1`?
Pf Dd2 growth: 7.9%

How did O=C(CCC1CCCN(S(=O)(=O)c2ccccc2F)C1)NC1CCS(=O)(=O)C1 (stereo not drawn) do in these assays?
Pf Dd2 growth: 4.8%

Results for Cc1ccccc1CC(=O)N1CCN(C(=O)c2nnn3c2COC(c2ccc(Cl)cc2)C3)CC1 (stereo not drawn) ?
Pf Dd2 growth: -5.1%

How did Cc1ccccc1Nc1c(-c2cccnc2)nc2cccc(C)n12 do in these assays?
Pf Dd2 growth: -24.2%

What do the screens show for `CCc1ccc2nc(N(Cc3cccnc3)C(=O)c3cccs3)sc2c1`?
Pf Dd2 growth: 3.16µM*

Results for COc1ccc(NC(=O)C2=C(C)Nc3c(C(=O)Nc4ccc(C)cc4)cnn3C2c2cccc(Cl)c2)cc1 (stereo not drawn) ?
Pf Dd2 growth: 3.16µM*

How did CCOCCn1nc(C)cc1-c1nc(-c2ccc(C)nn2)no1 do in these assays?
Pf Dd2 growth: -26.9%

What do the screens show for `O=C(CN1CC2CC(C1)[C@H]1CCCC(=O)N1C2)NCc1cc(F)cc(F)c1` (stereo partly drawn)?
Pf Dd2 growth: -13.5%

How did COc1ccccc1Nc1c2c(nc3ccc(NC(=O)/C=C/c4cccc(OC)c4OC)cc13)CCCC2 do in these assays?
Pf Dd2 growth: 1.12µM*

How did C=CCC1(C(=O)O)CCCN(Cc2ccc(OC)c(COC)c2)C1 (stereo not drawn) do in these assays?
Pf Dd2 growth: -6.7%

Source: PubChem BioAssay
